# Laboratory results from PubChem BioAssay (NCATS).
# Values joined by “and” are separate entries in the source; they are usually repeats but may differ in a detail not shown here. Equal entries are not always repeated. A number with no mark means an inactive call. Records with an inconclusive call do not appear. Active and inactive are the calls of the source. Unless noted, the call rests on the fitted dose curve; in most records, active means well fitted curve in the direction sought with a large enough effect; inconclusive means small, poorly fitted or top-dose-only effect, or another doubt; inactive means no such curve, though single readings can be large; an effect the other way counts as inactive or inconclusive.
# Key:
# Tov112D = experiment: Primary qHTS to identify gynecologic anti-cancer compounds using libraries of approved drugs and bioactive compounds (AID 1345084); conditions: Gynecologic cancer cell panel viability, ATPlite luminescence, 48 h; series mostly up to 57.5 µM; further: on the % scale 0 is the no-effect control and ±100 the full control effect; nearly all actives have a fitted effect of over 55% in size
# In short: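 Cells, 1,000 per well, plated 16 h, then exposed 48 h at 37 C to compounds. Viability by ATPlite luminescence after 15 min at room temperature.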
# astro = experiment: Drug repurposing screens with cells derived from glioblastoma tumor samples (AID 1345199); conditions: viability, ATP luminescence, 48 h; series mostly up to 45.9 µM; further: nearly all actives have a fitted effect of over 40% in size; further: potency means the concentration at half of the fitted maximal effect; on activity, negative = cell killing: on the % scale 0 is the no-effect control and ±100 the full control effect
# In short: (§1)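 Four patient lines of CD133+ GBM neurospheres were screened at several concentrations; hits were retested in those lines plus three slower-growing GBM lines, using 48-hour treatment and ATP-based viability.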
# [1] = target: Nuclear receptor subfamily 1 group I member 2 (Rattus norvegicus) (UniProt Q9R1A7); experiment: qHTS assay for small molecule activators of the rat pregnane X receptor (rPXR) signaling pathway (AID 651751; call rule not given here; further: 0% is about no effect); conditions: rPXR reporter cells, luciferase (One-Glo), 24 h
# [2] = qHTS assay to identify inhibitors of the type 1 interferon - major histocompatibility complex class I in skeletal muscle: Counter screen cell viability and HiBit confirmation (AID 1347412); conditions: iHSKM muscle cells + IFN-b, HiBiT or CellTiter-Glo, 24 h; for activity change, negative = inhibition: at 45.9 µM (top of the series); further: potency means the concentration at half of the fitted maximal effect; on activity change, negative = inhibition: on the % scale 0 is the no-effect control and ±100 the full control effect; on all read-outs here: nearly all actives have a fitted effect of over 60% in size
# In short: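 HLA-B*08:01–HiBiT knock-in immortalized human myoblasts (C25cl48) stimulated with 4.0 ng/ml human IFN-beta and dosed with compound in a 12-point 1:3 titration (top final 46 uM). After 24 hrs at 37 C, HiBiT lytic luminescence or CellTiter Glo ATP read out.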
# [3] = Drug repurposing screens with cells derived from glioblastoma tumor samples (AID 1345199); conditions: GBM patient neurospheres viability, ATP luminescence, 48 h; further: nearly all actives have a fitted effect of over 40% in size; further: potency means the concentration at half of the fitted maximal effect; on activity, negative = cell killing: on the % scale 0 is the no-effect control and ±100 the full control effect
# In short: as §1
# [4] = at 45.9 µM (top of the series), tumour line B
# [5] = at 45.9 µM (top of the series), tumour line D
# [6] = at 46.1 µM (top of the series), tumour line C
# [7] = at 46 µM (top of the series), tumour line A
# Sequence of Nuclear receptor subfamily 1 group I member 2 (Rattus norvegicus) (Q9R1A7 whole entry, looked up): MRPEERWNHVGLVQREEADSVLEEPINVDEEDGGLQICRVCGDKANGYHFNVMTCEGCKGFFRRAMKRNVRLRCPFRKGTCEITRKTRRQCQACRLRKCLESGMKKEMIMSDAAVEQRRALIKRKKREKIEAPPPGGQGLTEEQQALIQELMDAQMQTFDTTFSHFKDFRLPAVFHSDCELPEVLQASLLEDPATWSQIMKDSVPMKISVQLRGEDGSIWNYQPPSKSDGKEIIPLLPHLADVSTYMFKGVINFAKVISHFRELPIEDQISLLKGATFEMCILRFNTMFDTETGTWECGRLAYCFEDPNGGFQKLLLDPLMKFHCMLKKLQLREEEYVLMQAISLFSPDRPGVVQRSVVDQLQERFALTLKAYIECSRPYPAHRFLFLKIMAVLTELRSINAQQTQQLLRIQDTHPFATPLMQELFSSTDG
smiles,measurement,setting,value
CS(=O)(=O)OCCCCOS(C)(=O)=O,Potency,Tov112D,inactive
same,Potency,astro,inactive
same,max response,[1],1.78% and 1.87% and -0.923%
Clc1ccc(C(Cn2ccnc2)OCc2ccc(Sc3ccccc3)cc2)c(Cl)c1 (stereo not drawn),Potency,Tov112D,inactive
same,"activity change, negative = inhibition",[2]; HiBiT,-10.3%
same,"activity change, negative = inhibition",[2]; Viability,-8.18%
O=Nc1c(-c2c(O)[nH]c3cc(Br)ccc23)[nH]c2ccccc12,Potency,[2]; HiBiT,22.2 µM (active)
CCOC(=O)C1=C[C@@H](OC(CC)CC)[C@H](NC(C)=O)[C@@H](N)C1,"activity, negative = cell killing",[3]; [4],-10.4%
same,"activity, negative = cell killing",[3]; [5],-1.97%
same,"activity, negative = cell killing",[3]; [6],5.2%
same,Potency,astro,inactive
Nc1ccn([C@@H]2O[C@H](CO)[C@@H](O)C2O)c(=O)n1 (stereo partly drawn),"activity, negative = cell killing",[3]; [5],-14.9%
same,"activity, negative = cell killing",[3]; [6],-25.6%
same,Potency,[3]; tumour line A,7.08 µM (active)
same,Potency,astro,inactive
Nc1nc(Cl)nc2c1ncn2[C@H]1C[C@H](O)[C@@H](CO)O1,max response,[1],-12.9%
C[Se]CCC(N)C(=O)O (stereo not drawn),"activity, negative = cell killing",[3]; [4],-7.06%
same,"activity, negative = cell killing",[3]; [5],3.7%
same,"activity, negative = cell killing",[3]; [7],-13.2%
same,"activity, negative = cell killing",[3]; [6],5.25%
same,Potency,astro,inactive
COc1cc(Nc2c(C#N)cnc3cc(OCCCN4CCN(C)CC4)c(OC)cc23)c(Cl)cc1Cl,Potency,[2]; HiBiT,11.1 µM (active)
same,Potency,[2]; Viability,24.9 µM (active)
O=c1c(O)c(-c2ccc(O)cc2O)oc2cc(O)cc(O)c12,max response,[1],-2.11%
NC(=NCc1ccccc1)NC(=O)c1nc(Cl)c(N)nc1N,"activity change, negative = inhibition",[2]; HiBiT,-27.7%
same,"activity change, negative = inhibition",[2]; Viability,-20.2%
Cc1ccc(NC(=O)c2ccc(CN3CCN(C)CC3)cc2)cc1Nc1nccc(-c2cccnc2)n1,"activity, negative = cell killing",[3]; [6],17.6%
same,Potency,[3]; tumour line A,12.6 µM (active)
same,Potency,[3]; tumour line B,20 µM (active)
same,Potency,[3]; tumour line D,12.6 µM (active)
same,Potency,astro,20 µM (active)
Nc1ncn([C@H]2C[C@H](O)[C@@H](CO)O2)c(=O)n1,"activity, negative = cell killing",[3]; [4],-23%
same,"activity, negative = cell killing",[3]; [5],-5.51%
same,"activity, negative = cell killing",[3]; [7],-24.9%
same,"activity, negative = cell killing",[3]; [6],-19.7%
same,Potency,astro,inactive
COC1=C(OC)C(=O)C(CCCCCCCCCCO)=C(C)C1=O,"activity, negative = cell killing",[3]; [4],-9.04%
same,"activity, negative = cell killing",[3]; [6],1.43%
CC(C)[N+]1(C)[C@@H]2CC[C@H]1CC(OC(=O)C(CO)c1ccccc1)C2 (stereo partly drawn),"activity, negative = cell killing",[3]; [4],-10.3% and -8.73%
same,"activity, negative = cell killing",[3]; [5],-5.23% and -7.38%
same,"activity, negative = cell killing",[3]; [7],-16.8%
same,"activity, negative = cell killing",[3]; [6],14% and -28.4%
same,Potency,astro,inactive
CCCCCCCCCCCCCCCCCCCCCCO,"activity, negative = cell killing",[3]; [4],-4.68%
same,"activity, negative = cell killing",[3]; [5],1.13%
same,"activity, negative = cell killing",[3]; [7],-31.4%
same,"activity, negative = cell killing",[3]; [6],4.25%
same,Potency,astro,inactive
C[C@H](Cn1cnc2c(N)ncnc21)OCP(=O)(O)O,"activity, negative = cell killing",[3]; [4],-17.6%
same,"activity, negative = cell killing",[3]; [5],-7.53%
same,"activity, negative = cell killing",[3]; [7],-24.5%
same,"activity, negative = cell killing",[3]; [6],-20.5%
same,Potency,astro,inactive
Cc1ccc(C)c(OCCCC(C)(C)C(=O)O)c1,Potency,Tov112D,inactive
same,Potency,astro,inactive
same,max response,[1],-0.498% and -3.12%
CCN(CC)C(=S)SSC(=S)N(CC)CC,Potency,astro,63.1 µM (active)
same,max response,[1],-4.1%
